Source: the supplement of paper PMC10338343
± gives the standard deviation. Over roughly 8,200 sequences, “pre-steady-state target cleavage rate” has its median near 0.024; the highest 2% begin near 1.3. What follows is part of a selection rich in the highest values, with near analogues and random picks from the rest.

Tested on: MIWI (PIWIL1) piRISC loaded with L1MC piRNA (30 nt)
Assay: pre-steady-state target cleavage rate (min^-1); MIWI and MILI are mouse PIWI proteins and EfPiwi is from a freshwater sponge; tags in brackets are library labels; higher = faster piRNA-guided slicing of the target
Settings: guide: L1MC piRNA 5'p-UAACUAAAUACUAUGCAAGCUGUAGGUCCU
Outline: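 Cleave-'n-Seq: a transcribed, DNA-blocked target RNA library (0.1 nM) was mixed with 1 nM active affinity-purified piRISC carrying one synthetic guide, with or without 500 nM GTSF1 partner protein, in HEPES–potassium acetate buffer at 33 °C for 0–8 or 0–960 min. Uncleaved targets were sequenced and normalised to depth and to weakly complementary targets. Three trials were pooled, and k3 was capped at 0.0001 min^-1. The pre-steady-state cleavage rate came from a burst-and-steady-state fit.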

[1] = auxiliary factor: 500 nM mouse GTSF1
[2] = auxiliary factor: none (no GTSF1)

Sequence | pre-steady-state target cleavage rate [1] | pre-steady-state target cleavage rate [2]
ACGAGCUACAGCUUGCAUAGUAUUUAGUUA | 1.54 ± 0.057 | 0.094 ± 0.016
UCCUGGUACAGCUUGCAUAGUAAAAAGUAA | 0.109 ± 0.031 | 
AGGACCUACAGCUUGCAAAGUAUUUAGUUA | 1.26 ± 0.053 | 0.0478 ± 0.0089
UGGAGGAACAGCUUGCAUAGUAUUUAGUUA | 1.26 ± 0.049 | 0.0795 ± 0.015
UCCUGGAUGUCCAUGCAUAGUAUUUUGUUA | 0.00484 ± 0.0039 | 
UGGACCUACAAGCUUGCAUAGUAUUUAGUUA | 1.03 ± 0.058 | 0.0528 ± 0.0098
UCCUGGAUCAGCUUGCAUAGUAUUAUGUAA | 0.0189 ± 0.0065 | 0.00377 ± 0.0026
UCCUGCUUCAGCUUGGAUAGUAUUUAGUUA | 1.18 ± 0.078 | 0.049 ± 0.0081
UCCUGGAACAGCUUGCAUAGUAUUAUGUUA | 0.169 ± 0.023 | 0.013 ± 0.0044
AGGACCUACACCUUGCUUAGUAUUUAGUUA | 1.17 ± 0.057 | 0.046 ± 0.0082
UCGACCUUACAGCUUGCAUAGUAUUUAGUUA | 1.47 ± 0.057 | 0.091 ± 0.02
AGGAACCUACAGCUUGCAUAGUAUUUAGUUA | 1.23 ± 0.059 | 0.0809 ± 0.014
UCGACCUACAGCUUGCAUAGAUUUUAGUAA | 0.124 ± 0.023 | 
UCCUGGUACAGCUAGCAUAGUAUUAAGUUA | 0.378 ± 0.051 | 0.00772 ± 0.0027
UCGACCUACAGCUCGCAUAGUAUUUAGUUA | 1.55 ± 0.04 | 0.0682 ± 0.013
UCCUGGAUGUCGAUGCAUAGUAUUUGAGUUA | 0.0114 ± 0.0044 | 
UCGACCUACUGCUUGCAUAGUAUUUAGUAA | 0.797 ± 0.036 | 0.0434 ± 0.0074

Sequence | pre-steady-state target cleavage rate [1] | pre-steady-state target cleavage rate [2]
AGGACCUACAGCUUGCAUAGAUUUUAGAAA | 0.247 ± 0.071 | 
UCCAGCUACAGCUUGCAUAGUAAUUAGUUA | 0.475 ± 0.038 | 0.0163 ± 0.0027
UGGACCUACAGCAUUGCAUAGUAUUUAGUUA | 1.27 ± 0.11 | 0.0665 ± 0.014
UCGACCGUACAGCUUGCAUAGUAUUUAGUUA | 1.26 ± 0.046 | 0.0719 ± 0.013
AGCACGUACAGCUUGCAUAGUAUUUAGUUA | 1.28 ± 0.043 | 0.064 ± 0.011
UCGACCUUGUGCUUGCAUAGUAUUUAGUUA | 0.871 ± 0.038 | 0.0513 ± 0.0098
UGGACGCUACAGCUUGCAUAGUAUUUAGUUA | 1.15 ± 0.076 | 0.0759 ± 0.013
UGGCACCUACAGCUUGCAUAGUAUUUAGUUA | 2.2 ± 0.89 | 
AGGACCUACAGCUUGCAUAGUAUUUAGUUUA | 1.27 ± 0.067 | 0.11 ± 0.019
UCCACCUACAGCUUGCGAUAGUAUUUAGUUA | 0.0565 ± 0.018 | 
UCGACCUACAGCUGUGCAUAGUAUUUAGUUA | 1.42 ± 0.073 | 0.0386 ± 0.0081
UCCUGGAACACUUGCAUAGUAUUUAGUUA | 0.596 ± 0.032 | 0.0132 ± 0.0044
AGGACCUACAGCUACGAUAGUAUUUAGUAA | 0.153 ± 0.045 | 
AGGAGCUACAGCUUGCUUAGUAUUUAGUUA | 1.3 ± 0.061 | 0.0523 ± 0.011
UCCUGGAUCAGCUUGCAUCGUAUUUAGUUA | 0.327 ± 0.02 | 0.032 ± 0.0077
UCCUGGAUCAGCUUGCAUAGAAUUUACAAA | 0.0559 ± 0.014 | 
